# Screening data from PubChem BioAssay.
# AI-2 QS mod – modulators of Vibrio harveyi AI-2 quorum sensing system | Vibrio harveyi JMH597 AI-2 luminescence/OD600 ratio, 9 h; hits give low values; strain lacks LuxN and CqsS sensors; 0 = neutral-control median | activity change, % at 7.5 µM | 300,000 tested, 0.4% active | AID 2094; in the data active means activity change below about -75%, passing the limit was not always enough;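 further: luminescence divided by OD600 gain over 9 h not by final OD600 alone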
# Cardio protect – myocardial damage modulation in H9c2 cells | protection from H2O2 cell death, % at 20 µM | H9c2 cardiomyocytes, H2O2 injury protection, ATPLite, 2 h | 360,000 tested, 0.63% active;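 active means compounds giving at least 50% protection of heart cells from peroxide-induced death in the single-dose screen, raw or plate-pattern-corrected value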
# GRIN3A LBD mod – NR3A (human) ligand-binding domain modulation; Tm shift relative to glycine control, % at 25 µM; 340,000 tested, 2.5% active; NR3A LBD differential scanning fluorimetry, Tm shift; 0% = protein alone, 100% = glycine-bound protein;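 active means melting temperature shift of at least 10% of the positive control shift, at one fixed dose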
# NTR1 ag – NTR1 (human) agonism. P30989. NTR1-U2OS beta-arrestin-GFP spot imaging, agonist mode. activation, % at 20 µM. 330,000 tested, 0.17% active. AID 493036;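 active means activation at or above 40% of the spot to cytoplasm intensity ratio, with at least 20 cells analyzed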
# Target sequence (P30989 whole entry, looked up): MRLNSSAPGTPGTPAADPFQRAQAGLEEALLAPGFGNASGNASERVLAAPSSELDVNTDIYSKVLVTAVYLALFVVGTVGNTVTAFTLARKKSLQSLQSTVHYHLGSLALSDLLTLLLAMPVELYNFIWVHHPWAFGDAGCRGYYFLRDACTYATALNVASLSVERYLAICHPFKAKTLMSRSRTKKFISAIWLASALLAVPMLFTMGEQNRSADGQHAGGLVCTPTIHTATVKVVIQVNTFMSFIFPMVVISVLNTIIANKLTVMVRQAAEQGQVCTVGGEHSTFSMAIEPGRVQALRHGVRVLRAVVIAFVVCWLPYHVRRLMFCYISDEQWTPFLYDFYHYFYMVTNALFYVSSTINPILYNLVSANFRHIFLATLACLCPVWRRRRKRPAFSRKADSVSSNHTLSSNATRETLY
# AHR activator – activates the human aryl hydrocarbon receptor. P35869. 320,000 tested, 2.5% active. AHR-responsive luciferase reporter cells, luminescence. activation, % at 5 µM; in the data active means activation above about 47%
# SUMO Mot1 rescue – SUMOylation pathway inhibition by Mot1-301 growth rescue | S. cerevisiae Mot1-301 growth rescue, ATP luminescence, 38.5C; percent above DMSO median, 100 means doubled | growth rescue, % at 18.8 µM | 320,000 tested, 1% active;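 active means every valid replicate shows activation above 250% relative to neutral control wells; inactive means the rest, any valid replicate at or below 250%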
# Hits are given with their value; n = inactive; x = no result given. In the library only some 6.2% were active in any assay of this set; here they are far more common.
SMILES,AI-2 QS mod,Cardio protect,GRIN3A LBD mod,NTR1 ag,AHR activator,SUMO Mot1 rescue
O=C1CC(c2ccccc2)CC(=O)C1Sc1ccc(Cl)cc1 (centres undefined),n,n,15,n,n,n
Cc1ccc(NC(NC(=O)Cc2ccccc2)C(Cl)(Cl)Cl)cc1 (centres undefined),x,n,n,x,x,x
O=C(CN=C1NS(=O)(=O)c2ccccc21)OCC(=O)c1cc(F)ccc1F,n,n,n,n,n,n
Cc1ccc(NC(=O)c2ncn(CC(=O)NCc3nc4ccccc4[nH]3)n2)cc1C,x,n,17,n,x,x
Cc1cc2cc(CNC(=O)NC3CCCCC3)ccc2[nH]1,n,n,n,n,57,n
CSCC[C@H](NC(=O)OC(C)(C)C)C(=O)N/N=C/c1cccc2cccnc12,n,51.8,n,n,n,n
COc1cc2cc(C(=O)Nc3ccc4c(c3)OCCO4)[nH]c2cc1OC,n,n,11,n,n,n
COc1cc2c(cc1OC)/C(=C/C(=O)c1cccc([N+](=O)[O-])c1)NCC2,n,n,n,n,79,n
COc1cc(/C=N/NC(=O)c2ccc(COc3cc(C)ccc3C(C)C)cc2)cc(OC)c1O,n,n,20.7,n,n,n
O=C(c1ccccc1Br)N(Cc1ccccc1)c1ccccc1,n,n,n,n,n,n
CCCC(C(=O)O)N1C(=O)/C(=C2\C(=O)N(C)c3ccccc32)SC1=S (centres undefined),x,n,26.8,x,n,n
COC(=O)c1ccc(Cn2nc(C)cc2C)cc1,n,n,n,n,n,n
O=C(NCc1ccccc1Cl)C(=O)NCC1OCCN1S(=O)(=O)c1ccc(F)cc1 (centres undefined),n,n,n,n,n,n
Cc1ccc(NC(=O)c2cc(S(=O)(=O)NCCC3=CCCCC3)ccc2F)cc1F,n,n,17,n,n,n
NC(=O)N/N=C/c1coc2ccc3ccccc3c2c1=O,n,n,n,n,n,334
O=C(Nc1ccccc1O)c1ccc(NC(=O)C2CC2)cc1,n,n,23.1,n,n,n
CCc1nc2ccc(C(=O)NCCCN(C)C)cn2c1N(CC)CCOC,x,n,x,x,x,x
COc1ccc(C=NNc2nc3ccccc3s2)cc1,x,n,33,x,x,x
COc1cccc(Cn2c(=S)[nH]c3ccc(N4CCOCC4)cc3c2=O)c1,n,n,22.5,n,n,x
O=C(CC1OC(=O)c2ccccc21)Nc1cc(S(=O)(=O)N2CCOCC2)ccc1OCC(F)(F)F (centres undefined),n,n,n,n,n,n
COc1ccc(NC(=O)CSc2nc3ncccc3[nH]2)cc1OC,n,n,n,n,n,n
Cc1cc(C)c2cc(C(=O)Nc3ccccc3)[nH]c2c1,n,n,n,n,47,n
O=C(CCSc1ccc(F)cc1)NNC(=O)c1ccccc1Cl,x,n,n,n,n,n
CCc1ccc(NC(=O)c2cccnc2)cc1,n,n,n,n,54,n
CCOC(=O)C1=NN(C(=O)c2ccco2)C2(CC2)C1,n,72,n,n,n,n
SMILES,AI-2 QS mod,Cardio protect,GRIN3A LBD mod,NTR1 ag,AHR activator,SUMO Mot1 rescue
CCN(CC)S(=O)(=O)c1ccc(N/N=C(\C)c2ccncc2)nc1,n,n,n,n,n,n
C(=N\NC1=Nc2cccc3cccc1c23)/c1ccccn1,n,n,n,x,x,x
COc1ccccc1Oc1coc2cc(O)ccc2c1=O,n,n,n,n,n,n
Cn1c(=O)c2c(nc(NCCNC(=O)c3ccco3)n2Cc2ccccc2)n(C)c1=O,n,n,n,n,n,n
COc1ccc(CCNC(=O)CSc2ccc(-c3cccs3)nn2)cc1,n,n,29.2,n,n,n
Cc1ccc(/C=N/NC(=O)c2ccoc2C)s1,n,n,n,n,55.5,n
O=C(/C=C/c1ccc(OC(F)F)cc1)Nc1cccc(S(=O)(=O)N2CCOCC2)c1,n,n,20,n,n,n
CCNCc1nc2cc(OC)c(OC)cc2c(=O)[nH]1,n,n,n,n,n,n
CCC1=[N+](CC(=O)c2ccc(C)cc2)CCn2cccc21,x,n,n,n,n,n
O=[N+]([O-])c1cccc(N/N=C/c2cc([N+](=O)[O-])ccc2O)c1,n,n,31,n,54,301
COc1ccc(C(=O)Nc2cccc(-c3cc4ccccc4oc3=O)c2)cc1[N+](=O)[O-],x,n,11,x,n,n
C(=N\Nc1ccccc1)/c1nc2ccccc2s1,n,n,n,n,69,n
O=C(Nc1nc(-c2ccc(F)cc2)cs1)c1ccc(N2C(=O)CCC2=O)cc1,n,n,24.9,n,n,n
O=C(NCCO)c1cc(-c2cc(C(=O)NCCO)c3ccccc3n2)nc2ccccc12,n,n,n,n,n,n
Nc1sc(-c2ccccc2)cc1C(=O)N/N=C/c1ccc(Cl)cc1,n,n,13,n,n,n
O=C(c1ccccc1)c1ccc2nc(-c3ccc(NC(=O)c4ccccc4F)cc3)[nH]c2c1,n,n,18,n,n,n
NC(=O)c1oc2ccccc2c1NC(=O)c1ccco1,x,72,n,n,47,n
COc1cc2ccccc2cc1C(=O)OCc1nc2ccsc2c(=O)[nH]1,x,n,n,n,n,n
CCOC(=O)c1sc(NC(=O)c2cc(-c3ccccc3)nc3ccccc23)c(C#N)c1C,n,n,24,n,n,n
N#C/C(=C\c1ccc(-c2ccccc2[N+](=O)[O-])o1)C(=O)Nc1nc(-c2cccs2)cs1,n,n,11.7,n,58.5,n
Cc1nc2ccc(S(=O)(=O)NCC(=O)NC(C)c3ccccc3)cc2s1 (centres undefined),-97,n,n,n,n,n
CCN(CC(=O)N1CCN(C)CC1)S(=O)(=O)c1ccc(Cl)cc1,n,n,n,n,n,n
N#Cc1c(Cc2cccc3ccccc23)nn(CCO)c1N,n,n,n,n,n,n
CCC(=O)OCCNc1cc(Sc2nc3ccccc3s2)c2nonc2c1[N+](=O)[O-],n,n,n,n,n,n
CCN1C(=O)N(S(=O)(=O)C(F)(F)F)[C@@H](c2ccccc2)C(C(=O)OC)=C1C,n,n,n,n,n,n
O=[N+]([O-])c1ccc(Cl)c(S(=O)(=O)Nc2ccc(-c3ccc(N4CCCC4)nn3)cc2)c1,n,n,n,n,n,n
Cc1cn([C@H]2C[C@H](O)[C@@H](CNCc3ccc(CN(C)S(C)(=O)=O)o3)O2)c(=O)[nH]c1=O,x,n,x,x,x,x
Cc1ccc(C(=O)NCCCN2CCOCC2)c(C)c1,n,n,n,n,n,n
COc1ccc(Cl)cc1C(=O)NNC(=O)c1n[nH]c2ccccc12,x,n,n,n,n,n
Nc1ccc(N2CCCC2)c(S(=O)(=O)Nc2cccc(C(F)(F)F)c2)c1,x,n,n,n,n,n
